# From the supplement of paper PMC3334620
# In all, about 33,000 sequences were measured (“E-score (-0.5 to 0.5)”: median about -0.035, highest 2% from about 0.34 on). Only a selection was taken, and the highest values are over-represented in it overall.
# Target: T1, Mot3 (UniProt P54785)
# T1 sequence: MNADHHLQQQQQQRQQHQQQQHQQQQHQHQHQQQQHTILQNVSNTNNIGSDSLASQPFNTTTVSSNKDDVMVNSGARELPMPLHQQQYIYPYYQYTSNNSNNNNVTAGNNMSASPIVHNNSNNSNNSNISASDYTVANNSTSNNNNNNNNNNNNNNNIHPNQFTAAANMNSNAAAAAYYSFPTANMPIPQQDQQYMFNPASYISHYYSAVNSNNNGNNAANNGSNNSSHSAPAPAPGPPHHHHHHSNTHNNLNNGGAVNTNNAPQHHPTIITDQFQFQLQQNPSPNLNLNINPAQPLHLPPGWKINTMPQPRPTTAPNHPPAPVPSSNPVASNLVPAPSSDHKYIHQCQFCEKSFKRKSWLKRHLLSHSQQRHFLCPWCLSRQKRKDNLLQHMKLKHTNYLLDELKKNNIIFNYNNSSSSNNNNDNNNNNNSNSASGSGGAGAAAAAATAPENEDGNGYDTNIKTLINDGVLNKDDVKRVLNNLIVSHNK
# Experiment: PBM E-score (8-mer binding enrichment) (E-score (-0.5 to 0.5)); higher = stronger / more preferred TF binding
# Settings: protein concentration: 200 nM; construct: GST-full length
# Procedure, shortened: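 Each ungapped eight-base word and its reverse complement, pooled, received an E-score from the Universal PBM Analysis Suite. Underlying scans, normalised with masliner, recorded fluorescent anti-GST bound to GST-tagged yeast transcription factors. These were applied at about 100-200 nM to universal all-10-mer Agilent arrays double-stranded by primer extension.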
row,Sequence,PBM E-score
1,ATGCCCAA,-0.0977
2,AACTTAAA,0.212
3,TAGGAACA,0.416
4,CTACATGC,0.355
5,GACATGAC,0.175
6,CTTCGGTC,-0.0958
7,CTCAAGCA,-0.101
8,GACATGTA,0.355
9,CAATGAGG,-0.197
10,GGATGCGA,-0.246
11,AACACGTA,0.32
12,GTTACGTA,0.177
13,ATCTTAGC,-0.0857
14,AAAGCCGG,-0.133
15,ACGTTCTG,-0.0537
16,TCTAGGCA,0.458
17,AGCAGGAC,-0.096
18,TGCCTCAA,0.365
19,CATGTACA,0.387
20,GTCTTAAA,-0.131
21,GGTACCTA,0.424
22,GCTTACAC,0.178
23,ATTAGCCA,-0.147
24,GTCCTAAA,0.125
25,CCTAGGAA,0.018
26,GTTTTATA,0.101

row,Sequence,PBM E-score
1,ATGAAGTA,-0.0752
2,AGCAAGGG,-0.137
3,GTCCGGAA,-0.0613
4,CGTGCCCA,0.355
5,CATCTTAA,0.0785
6,TACAGTAA,0.194
7,AGAGGAAA,0.0488
8,AAACAGCT,-0.268
9,TTGTAAAA,0.321
10,AGATAGTC,-0.0427
11,AGGCCTGA,-0.288
12,CTGTATAA,0.0988
13,CTGTACAC,0.265
14,TGGTACCA,-0.0506
15,GGGCACAA,0.0559
16,TCTACCCA,-0.077
17,ATATGTGA,0.197
18,AAGCAATG,-0.0928
19,ACGTGTTG,0.338
20,GCACAGTA,-0.0809
21,TATACACA,0.364
22,AGCCAACG,0.0732
23,CAAGGCTC,0.0281
24,AGTAGGAA,0.403
25,ACGTGTCG,0.24
26,ATGCTGCC,-0.0402

row,Sequence,PBM E-score
1,TGTCAAAA,0.241
2,AAGGCTGC,-0.00639
3,AGGTCGAA,0.00993
4,AGAAGGAA,0.382
5,CTGTTTAC,0.28
6,CCAGGCGC,-0.00734
7,AATGCCTG,0.352
8,CATGTCGA,0.351
9,CTAGGTAA,0.182
10,CTTACCTA,0.175
11,GACGATCC,-0.0936
12,CGGAAAGC,-0.151
13,AGGCATGG,0.229
14,AATAGGTG,0.0976
15,CGACAGAA,-0.216
16,AATACACT,0.259
17,AAATACAA,0.281
18,TAGTGACA,0.124
19,GTATGTTA,0.354
20,CAAACGCC,-0.143
21,ACGGTGCG,0.0148
22,CCAAAGTC,-0.189
23,CCTGTAAG,0.282
24,CAACAGTC,-0.167
25,CCCATGTA,0.377
26,CTAGGCCC,-0.21

row,Sequence,PBM E-score
1,AATAAGTA,0.124
2,AGCCTGAA,0.223
3,ATGTAACG,0.268
4,ATCATCTG,-0.0881
5,GGACAAAC,0.0402
6,AGAGTGGA,-0.0533
7,TAAAGGGA,0.016
8,AACATGTA,0.42
9,AAGTTCAT,-0.132
10,AGCAGGCC,-0.0206
11,CTTATGTC,0.0522
12,AACTTGCC,0.204
13,GACTGGTA,-0.00685
14,GAACCCTC,-0.176
15,CGTGTAGC,0.228
16,ATGCTCTG,-0.203
17,AACATGAC,0.359
18,CGCTGGTC,-0.275
19,CGCATGGA,-0.0319
20,GGGGTAGA,-0.0141
21,CTACCAGA,0.0177
22,GACTCCAC,-0.34
23,ACAGGTAA,0.39
24,CAGGCAAG,0.491
25,GAAGCCAC,-0.196
26,CGATTACA,0.357

row,Sequence,PBM E-score
1,CTAAGGAC,-0.231
2,AAACGTGT,0.344
3,ACTAGCAG,0.109
4,GGCCCAGA,-0.411
5,CCGCCTTC,-0.226
6,ACAGTAGT,-0.0747
7,CCTTAAGA,0.0196
8,AATACATT,0.235
9,AGGGAAAG,-0.0829
10,AGAAACTA,-0.0831
11,AAGAGCTC,0.00626
12,GGTTTTAC,0.154
13,TGTGTTAA,0.401
14,AAGTGCCT,0.48
15,CTAGGATC,-0.0652
16,ACCGAGGA,-0.111
17,AAGGTAGT,-0.0675
18,CATCAGGG,-0.0517
19,ACCCGTGC,-0.0819
20,ATAGGTGG,0.0389
21,CATTTGGG,-0.173
22,TCCAGGGA,-0.212
23,GTCATGTA,0.356
24,GGCGTGAA,-0.0959
25,CTGTGTTA,0.334
26,AACACGGA,0.252

row,Sequence,PBM E-score
1,GCGGCACC,-0.159
2,CGGGCAAA,0.0704
3,CCGCAAAC,-0.0792
4,ACATGTTG,0.368
5,CGCCTTGA,-0.0273
6,CGAGGCAA,0.318
7,CTTGGCGA,-0.105
8,GGCCTGTA,0.148
9,GTAAGGGA,0.145
10,ACTCTACA,0.174
11,AATTTTAC,0.222
12,GGTAGAGA,-0.198
13,CTGAATGA,0.00529
14,CGAAGGCC,-0.0438
15,CAGGCTCC,0.28
16,CGGCACCC,-0.126
17,ATAGCGAT,-0.11
18,CGACCCTA,-0.148
19,CCTCGTAG,0.0397
20,ACAGAACT,-0.0328
21,ACTTTCCT,0.383
22,GGGTGTAA,0.223
23,ATCGAACC,-0.089
24,AGGTAACT,0.297
25,CTAGGTCA,-0.135
26,AACTACCG,-0.0555

row,Sequence,PBM E-score
1,AGTGTAAG,0.00213
2,CCGGATGC,-0.24
3,ATATGTAC,0.274
4,AGGAACGG,0.463
5,GTGCGGTA,-0.0948
6,ACATGTTC,0.295
7,CGGTAATC,-0.149
8,ACCGGTTC,-0.148
9,TAAGGATA,-0.102
10,ATGCAAAG,0.128
11,CACAACAG,0.181
12,AAGGTTAC,0.0496
13,AATAGGTC,0.0378
14,TCCGGAGA,-0.297
15,ATGCTGCG,-0.101
16,CAACAACA,0.315
17,AGGAAACT,0.421
18,AGCATGGC,0.0473
19,CCCGTGTA,0.376
20,CAGAGATG,0.0978
21,GTGACACA,0.0545
22,CAGGCTCG,0.342
23,CTGTAAAC,0.295
24,ACACATGG,0.144
25,CGGTGTCC,-0.376
26,CCATTACA,0.337

row,Sequence,PBM E-score
1,ATGTAAGC,0.267
2,GACACGAA,0.145
3,ATGTAATC,0.367
4,ACGAACCT,-0.0403
5,AACACATA,0.312
6,TAGCACGA,-0.0559
7,ACACAGGC,0.354
8,GGCAGGTA,0.277
9,CATACACG,0.316
10,AGGTTTGG,-0.141
11,CCTGAACC,0.206
12,AGGAGGCG,-0.163
13,AACAGCCT,0.0281
14,AAGGCGCG,0.252
15,CAGGCTCA,0.392
16,TCAAGACA,-0.0248
17,ATGACACA,0.313
18,ACCGACCC,-0.256
19,AGACGATC,-0.288
20,CGTAGCGA,-0.285
21,ACTTTGCT,-0.0166
22,ACGGTTGG,-0.106
23,CGCCTAAC,0.152
24,GCAGACAC,-0.00428
25,CTTGATAC,0.00505
26,GGTGTTTA,0.0636

row,Sequence,PBM E-score
1,GACCTGCA,-0.0447
2,CTCGGCTA,-0.0141
3,AAGGCGCT,0.353
4,ATCCTAAA,-0.0533
5,CCTGTTAA,0.297
6,CCAGGCAC,0.487
7,ATGCCTTC,0.36
8,CCGAAGAC,-0.306
9,ATATTACA,0.332
10,GTGTTAAC,0.352
11,ATAGGCGC,0.249
12,ACGTACCT,0.292
13,TACAGTCA,0.191
14,ACCCCTTC,0.129
15,AAAGTGTG,0.0664
16,ACACTGAT,-0.138
17,GCAAGGGA,-0.155
18,AAATGTAG,0.151
19,GTGAGCCA,-0.12
20,ACCGTACG,-0.116
21,CGCTGAAA,0.0848
22,AGGTACGG,0.39
23,GCCGTGCA,-0.0598
24,CTACGCTC,-0.0123
25,AGCGCTAG,-0.115
26,CTGTTAAG,0.259

row,Sequence,PBM E-score
1,ACATTAGT,0.187
2,AAGGGCAA,0.127
3,CTCGTCTA,-0.168
4,CGCCACTA,-0.196
5,TACCTACA,0.381
6,ACATAGGC,0.373
7,GTAGGAAC,0.457
8,GAAGGCAA,0.489
9,ATTGTAAA,0.3
10,CGTTTACA,0.349
11,TGTAATAA,0.375
12,GAGCCCAA,-0.136
13,CCCGGTCG,-0.273
14,CATTACAC,0.384
15,AATGTCAA,0.0969
16,AGTAGGAC,-0.258
17,ATCAAAAC,-0.118
18,ATACACGC,0.37
19,CGGCACTA,-0.184
20,GTTACCTA,0.369
21,GTGAAAAA,0.155
22,ATGGAAGC,-0.191
23,AAGCAAGA,0.0175
24,ATGTTAAT,0.338
25,CCTGCATA,0.126
26,CCAGGCAG,-0.119

row,Sequence,PBM E-score
1,ATACATAT,0.359
2,CGCGTGCA,0.0183
3,AACATGTC,0.296
4,ACAGGCTA,0.183
5,CATTCTCA,0.0726
6,ACTGTGTA,0.349
7,GACAGGTA,0.25
8,ACGTTCCA,0.0401
9,CAGGCAAA,0.481
10,TAGGCTCA,0.109
11,AAATGTAC,0.227
12,TCTATAGA,-0.152
13,AGGCACAG,0.491
14,ATTTAACC,0.0628
15,AGTAGGCG,0.0255
16,CACAGGCC,0.0987
17,ACAAGGCG,0.109
